Screening results from PubChem.
Rows were chosen to be rich in hits. Some 6.1% of all compounds tested hit in one or more screens of this group.
Cdc25B inh = human M-phase inducer phosphatase 2 inhibition | inhibition, %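 (compounds tested at 10 µM final in the well)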 | P30305 | recombinant Cdc25B, OMFP fluorescence Ex485/Em525 | 65,000 tested, 0.1% active; in the data active = inhibition above about 50%
Hsp90 block = displaces geldanamycin probe from tumor Hsp90. P07900. NCI-N417 lysate Hsp90, Cy3B-geldanamycin FP displacement. inhibition, % at 30 µM. 64,000 tested, 0.35% active;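 active = inhibition above 50%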
MMP13 inh = inhibitors of human MMP13 | P45452 | MMP-13 fTHP FRET cleavage, Mca fluorescence | inhibition, % at 4 µM | 65,000 tested, 0.07% active | AID 570;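 active = inhibition above the mean of compound-free control plate wells plus 3 SD, cut at about 14% in these data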
M1 ag = agonists of M1 muscarinic receptor | CHO-M1 cells, Fluo-4 calcium fluorescence, agonist mode; hits give high values | B-score at 10 µM | 64,000 tested, 3% active | AID 626;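 active = fluorescence rise, raw or as B-score row- and column-corrected plate score, outside the 99.7% band of its plate's samples, either direction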
MKP-1 inh = human dual specificity phosphatase 1 inhibition; P28562; recombinant MKP-1, OMFP hydrolysis fluorescence; AID 374; 65,000 tested, 0.15% active; inhibition, %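 (compounds tested at a single concentration somewhere between 10 and 100 µM)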;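 active = inhibition above about 50%, limit read from the data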
Target sequence (P28562 whole entry, looked up): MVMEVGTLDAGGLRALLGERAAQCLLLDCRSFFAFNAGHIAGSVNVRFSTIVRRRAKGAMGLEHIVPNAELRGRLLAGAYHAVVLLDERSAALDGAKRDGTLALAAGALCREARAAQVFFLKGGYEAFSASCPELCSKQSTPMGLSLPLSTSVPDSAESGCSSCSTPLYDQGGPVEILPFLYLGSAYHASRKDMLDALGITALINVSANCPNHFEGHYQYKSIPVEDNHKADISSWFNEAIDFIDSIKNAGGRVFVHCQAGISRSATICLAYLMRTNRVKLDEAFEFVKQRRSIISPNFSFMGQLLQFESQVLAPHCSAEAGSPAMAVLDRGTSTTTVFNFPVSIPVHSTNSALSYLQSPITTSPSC
M1 antag = antagonists of rat M1 muscarinic receptor; CHO-M1 cells, Fluo-4 calcium, ACh EC80 antagonist mode; hits give low values; B-score at 10 µM; 64,000 tested, 3.4% active; AID 628;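 active = calcium fluorescence response, raw or row-and-column corrected B-score, differing from the plate sample mean either way at a set confidence level, mostly lower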
M1 antag conf = M1 muscarinic receptor (rat) antagonism, confirmed | shares compounds with M1 antag | CHO-M1 cells, Fluo-4 calcium, ACh EC80 antagonism; hits give low values | calcium response (max-min fluorescence) at 10 µM | 1,700 tested, 43% active | AID 677;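 active = calcium response below the same-plate mean of wells given acetylcholine alone at its 80%-effect dose, minus 3 SD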
mGluR4 antag = acts on human mGluR4 in M1 antagonist selectivity test; 1,700 tested, 0.9% active; AID 678; CHO-mGluR4 calcium flux, Fluo-4 fluorescence, glutamate EC80; hits give low values; shares compounds with M1 antag; fluorescence response (max-min) at 10 µM;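 active = fluorescence response below the plate's average for near-maximal glutamate wells, less 3 SD of those wells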;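 note: raw unnormalized fluorescence span taken in the window right after glutamate addition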
A number is an active result.

`O=C(NCc1ccco1)c1cc2cc3ccc(Cl)cc3nc2o1` gave Cdc25B inh inactive, Hsp90 block inactive, MMP13 inh inactive, M1 ag inactive, MKP-1 inh inactive, M1 antag -2.52, M1 antag conf inactive and mGluR4 antag inactive.
For Cc1cccc(NC(=O)CCn2ccnc2C)c1 the results were Cdc25B inh inactive, Hsp90 block inactive, MMP13 inh inactive, M1 ag inactive, MKP-1 inh inactive and M1 antag inactive.
`Cn1c(Cn2cnc3ccccc32)nnc1SCc1ccccc1` gave Cdc25B inh inactive, Hsp90 block inactive, MMP13 inh inactive, M1 ag inactive, MKP-1 inh inactive and M1 antag inactive.
`c1cncc(C(c2nnnn2C2CCCC2)N2CCCC2)c1` (configuration not stated) gave Cdc25B inh inactive, Hsp90 block inactive, MMP13 inh inactive, M1 ag inactive, MKP-1 inh inactive, M1 antag -2, M1 antag conf inactive and mGluR4 antag inactive.
For COCC(=O)N(c1ccc(C(C)C)cc1)C1C=CS(=O)(=O)C1 (configuration not stated) the results were Cdc25B inh inactive, Hsp90 block inactive, MMP13 inh inactive, M1 ag inactive, MKP-1 inh inactive and M1 antag inactive.
`CC(C)(C)C(=O)/C=C(N)/C=C/c1ccccc1` gave Cdc25B inh inactive, Hsp90 block inactive, MMP13 inh inactive, M1 ag inactive, MKP-1 inh inactive and M1 antag inactive.
COc1ccc(Cc2nc3ccc(S(N)(=O)=O)cc3[nH]2)cc1OC was read as Cdc25B inh inactive, Hsp90 block inactive, MMP13 inh inactive, M1 ag inactive, MKP-1 inh inactive, M1 antag -2.93, M1 antag conf inactive and mGluR4 antag inactive.
For CC1CCCCC1NS(=O)(=O)c1ccc(S(=O)(=O)N2CCCC2)cc1 (configuration not stated) the results were Cdc25B inh inactive, Hsp90 block inactive, MMP13 inh inactive, M1 ag inactive, MKP-1 inh inactive and M1 antag inactive.
Screening Cc1ccc(CNC(=O)CCc2c(C)nc3ncnn3c2C)cc1 returned Cdc25B inh inactive, Hsp90 block inactive, MMP13 inh inactive, M1 ag inactive, MKP-1 inh inactive and M1 antag inactive.
Screening CCOc1ccc2c(c1)c1nnc(SCC(=O)N3CCC(C)CC3)nc1n2C returned Cdc25B inh inactive, Hsp90 block inactive, MMP13 inh inactive, M1 ag inactive, MKP-1 inh inactive, M1 antag -4.6, M1 antag conf 333 and mGluR4 antag inactive.
`CCOC(=O)N1CCN(CC(O)COCC2=CCC3CC2C3(C)C)CC1` (configuration not stated) gave Cdc25B inh inactive, Hsp90 block inactive, MMP13 inh inactive, M1 ag inactive, MKP-1 inh inactive, M1 antag -6.3, M1 antag conf 456 and mGluR4 antag inactive.
For COc1ccccc1-c1noc(-c2ccccc2)n1 the results were Cdc25B inh inactive, Hsp90 block inactive, MMP13 inh inactive, M1 ag inactive, MKP-1 inh inactive, M1 antag -17, M1 antag conf 506 and mGluR4 antag inactive.
Screening Cc1ccc(-c2nnc(N3CCN(C(=O)c4ccco4)CC3)c3ccccc23)cc1 returned Cdc25B inh inactive, Hsp90 block inactive, MMP13 inh inactive, M1 ag inactive, MKP-1 inh inactive, M1 antag -6.93, M1 antag conf 209 and mGluR4 antag inactive.
Cc1cc(Cn2ccnc2)c(C)cc1Cn1ccnc1 was read as Cdc25B inh inactive, Hsp90 block inactive, MMP13 inh inactive, M1 ag inactive, MKP-1 inh inactive, M1 antag -2, M1 antag conf inactive and mGluR4 antag inactive.
`N#CC1=C(SCC(=O)NCc2ccccc2)NC(=O)CC1c1ccco1` (configuration not stated) gave Cdc25B inh inactive, Hsp90 block inactive, MMP13 inh inactive, M1 ag inactive, MKP-1 inh inactive and M1 antag inactive.
For c1ccc2c(Cn3ccnc3)c[nH]c2c1 the results were Cdc25B inh inactive, Hsp90 block inactive, MMP13 inh inactive, M1 ag inactive, MKP-1 inh inactive and M1 antag inactive.
